Bioassay records: PubChem BioAssay, several laboratories
H9c2 protect = cardioprotection against H2O2-induced cell death, primary screen, uHTS, H9c2 cells, ATPLite luminescence; H9c2 cardiomyocytes, H2O2 injury protection, 2 h; protection from H2O2 cell death, % at 20 µM; 360,000 tested, 0.63% active;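 active = compounds giving at least 50% protection of heart cells from peroxide-induced death in the single-dose screen, raw or plate-pattern-corrected value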;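 note: 0% = DMSO wells with peroxide and 100% = DMSO wells without peroxide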
697 NFkB inh = inhibitors of PMA/ionomycin-induced NF-kB reporter, 697 cells, primary screen, B-cell NF-kB inhibitor project, cell-based, luminescence, uHTS | inhibition, % at 4 µM | 330,000 tested, 0.33% active | 697 B-cell NF-kB luciferase reporter, 16 h | AID 435022, 2010; in the data active = inhibition above about 35%
Gli-Sufu antag = Gli-Sufu pathway antagonists, primary screen, luciferase luminescence, Sufu-KO-LIGHT cells, uHTS; AID 588413, 2011; 340,000 tested, 0.74% active; Sufu-KO-LIGHT fibroblasts, Gli luciferase reporter luminescence; inhibition, % at 5 µM;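 active = inhibition above about 55%, limit read from the data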;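 note: 0% = DMSO-treated cells and 100% = wells with medium but no cells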
Jurkat NFkB inh = inhibitors of induced NF-kB luciferase reporter, primary screen, TCR NF-kB activation inhibitor project, cell-based, luminescence, uHTS; 330,000 tested, 0.53% active; inhibition, % at 4 µM; AID 435003, 2010; Jurkat, PMA/ionomycin-induced NF-kB luciferase reporter; in the data active = inhibition above about 50%
COUP-TFII inh = NR2F2 transcriptional activity inhibitors, primary screen, cell-based, luciferase reporter, HEK293T, luminescence; inhibition, % at 8.6 µM; 370,000 tested, 0.7% active; COUP transcription factor 2 (Homo sapiens), P24468; AID 686940, 2013; HEK293T NGFI-A luciferase reporter;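 active = inhibition above a per-plate cutoff, mean inhibition of test wells between control levels plus 3 SD, cut at about 38% in these data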;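 note: cells cotransfected with COUP-TFII expression vector driving the NGFI-A reporter; 0% = median of COUP-TF2 test wells and 100% = reporter-only cells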
Target sequence (P24468 whole entry, looked up): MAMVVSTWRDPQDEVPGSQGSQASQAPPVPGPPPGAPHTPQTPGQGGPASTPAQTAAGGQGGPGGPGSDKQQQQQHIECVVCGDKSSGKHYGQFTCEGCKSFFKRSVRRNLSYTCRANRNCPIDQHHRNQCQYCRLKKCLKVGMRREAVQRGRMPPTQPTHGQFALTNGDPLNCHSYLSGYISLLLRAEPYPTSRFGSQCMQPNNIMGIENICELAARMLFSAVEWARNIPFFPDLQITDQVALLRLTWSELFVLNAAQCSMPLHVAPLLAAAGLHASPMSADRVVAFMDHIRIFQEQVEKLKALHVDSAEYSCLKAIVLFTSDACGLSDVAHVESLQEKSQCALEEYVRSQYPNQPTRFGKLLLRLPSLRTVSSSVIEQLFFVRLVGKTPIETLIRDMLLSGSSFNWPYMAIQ
H9c2 TAG inh = inhibitors of triacylglycerol accumulation, primary screen, cell-based, uHTS, fluorescence, H9c2 | H9c2 cells, Nile Red lipid (TAG) fluorescence; cells loaded with 200 µM oleic acid | inhibition, % at 12.5 µM | 230,000 tested, 0.66% active | AID 651582, 2012;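 active = pattern-corrected inhibition of lipid staining of at least 50% with the nuclear-stain viability signal not falling by more than 50%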;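 note: 0% = DMSO wells and 100% = triacsin C control wells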
Gli-Sufu confirm = Gli-SUFU pathway antagonists, confirmation, single concentration, luciferase luminescence, Sufu-KO-LIGHT cells; shares compounds with Gli-Sufu antag; Gli luciferase reporter; inhibition, % at 5 µM; 2,500 tested, 40% active;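 active = mean inhibition at 5 µM reaching about 45%, limit read from the data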;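 note: plate controls were DMSO-treated cells for no effect and wells lacking cells for full effect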
SufuKO cytotox = cytotoxicity in Sufu-KO-LIGHT cells, confirmation, cytotoxicity control for Gli-SUFU antagonist project, cell-based, ATP luminescence, single concentration | shares compounds with Gli-Sufu antag | cytotoxicity, % at 5 µM | 2,500 tested, 32% active | AID 651994, 2013;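 active = mean cytotoxicity at 5 µM above about 25%, limit read from the data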;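 note: cells exposed to compound overnight for roughly 16 to 18 hours; plate controls were DMSO wells with cells for no effect and medium without cells for full effect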
Wnt3a cs = Wnt3a reporter signal inhibition, confirmation, counter-screen for Gli-SUFU antagonist project, Wnt-LIGHT cells, luminescence, single concentration | shares compounds with Gli-Sufu antag | Wnt3a-driven luciferase reporter | inhibition, % at 6.25 µM | 2,500 tested, 20% active;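 active = mean inhibition above about 25%, limit read from the data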
Starred values were filed as active, the others as inactive; . = no result given. Most compounds without a hit are left out; they make up all but 2.6% or so of the library.

SMILES	H9c2 protect	697 NFkB inh	Gli-Sufu antag	Jurkat NFkB inh	COUP-TFII inh	H9c2 TAG inh	Gli-Sufu confirm	SufuKO cytotox	Wnt3a cs
CC1CCN(c2cc(N3CCOCC3)c([N+](=O)[O-])cc2F)CC1	-17	-6	7	-5	17	-5	.	.	.
c1ccc(N2CCN(c3nc4ccccc4n4cnnc34)CC2)cc1	23	-15	7	-7	19	15	.	.	.
COc1c(Cl)cc(Cl)cc1/C=N/NC(=O)c1nnn(-c2nonc2N)c1CN1CCC(C)CC1	-4	12	-5	8	11	.	.	.	.
COc1ccc(NC(=S)N2CCC(Cc3ccccc3)CC2)cc1	-15	21	62*	-6	-7	10	45	10	13
Cc1cc(C)nc(SCC(=O)c2ccc(O)c(O)c2)n1	18	-9	-2	-26	-6	12	.	.	.
O=C(/C=C/c1ccco1)Nc1ccc(-c2nc3ccccc3[nH]2)cc1	17	.	67*	.	14	.	55*	8	-22
c1ccc(C[n+]2ccc3ccccc3c2)cc1	-8	-25	0	-5	0	-9	.	.	.
COc1ccc2c(c1OC)C(=O)OC2C1c2c(cc3c(c2OC)OCO3)CCN1C (stereo not drawn)	14	19	51	1	-7	24	34	17	-6
COCc1[nH]nc2c1C(c1ccc3c(c1)OCO3)N(Cc1ccccc1)C2=O (stereo not drawn)	.	.	.	.	10	.	.	.	.
Nc1cc(N)c(OCC(F)(F)F)cc1OCC(F)(F)F	-35	-7	68*	3	.	.	23	2	24
O=c1[nH]c(C2CCN(S(=O)(=O)c3ccc(C(F)(F)F)cc3)CC2)nc2c1nnn2Cc1cccc(F)c1	-3	-23	56*	6	0	.	19	25*	-57
CCOc1ccc(Br)cc1S(=O)(=O)Nc1cccc(S(=O)(=O)Nc2ccccc2C(=O)O)c1	1	2	55*	-6	-6	-4	20	19	-11
Cn1c(CNC(=O)CNC(=O)c2ccccc2F)cc(=O)n(C)c1=O	3	-15	53	14	-1	.	4	12	-23
Cc1ccccc1NC(=O)CSc1nc2cc3c(cc2cc1C)CCC3	-7	-33	54	47	10	.	40	29*	-41
CCc1ccc(N=c2c([N+](=O)[O-])nn(-c3ccc4c(c3)OCCO4)n2O)cc1	-7	-13	-5	-4	-14	3	.	.	.
CC[N+](CC)(CC#Cc1ccccc1)CC#Cc1ccccc1	-6	-24	68*	38	10	-2	71*	22	19
CCOc1ccc(-n2c(-c3ccc(Cl)cc3)c[n+]3c2SCC3)cc1	-24	-14	78*	24	17	-40	74*	30*	4
O=C1c2ccccc2NC(c2cccs2)N1O (stereo not drawn)	17	-7	2	-5	-18	32	.	.	.
CCOC(=O)c1sc2nc(CC(=O)OC)nc(NCCN(CC)CC)c2c1C	21	8	2	4	7	.	.	.	.
Cc1ccc(NC(=O)c2ccccc2F)nc1	-6	-82	99*	-110	-49	0	-55	14	7
CCOc1cc(CN2CCN(CCc3ccccc3)C(CCO)C2)ccc1OC (stereo not drawn)	-2	6	61*	15	-12	-3	14	5	-19
CCOC(=O)c1c(NC(=O)COc2cccc3c2CCN(C)C3=O)sc2c1CCC2	-14	-39	58*	10	8	.	43	8	15
COc1ccc(OCC(O)Cn2c(=N)n(Cc3ccccc3)c3ccccc32)cc1 (stereo not drawn)	-15	-13	52	27	1	-6	33	31*	-14
c1ccc(CNC2CCC23CCC(c2ccccc2)CC3)cc1 (stereo not drawn)	.	.	.	.	-13	.	.	.	.
COc1ccc(-n2ncc3c2CC(C)(C)CC3NC(=O)CN2CCOC2=O)cc1 (stereo not drawn)	3	-14	61*	13	-2	.	22	12	-10
SMILES	H9c2 protect	697 NFkB inh	Gli-Sufu antag	Jurkat NFkB inh	COUP-TFII inh	H9c2 TAG inh	Gli-Sufu confirm	SufuKO cytotox	Wnt3a cs
Cc1c(NS(=O)(=O)c2ccc3c(c2)n(C)c(=O)n3C)c(=O)n(-c2ccccc2)n1C	3	-2	5	-12	-5	16	.	.	.
COc1ccc2nc(NN=Cc3cccc(C)n3)cc(C)c2c1	.	.	.	.	-4	.	.	.	.
O=C(OCC#CCSc1nnc(-c2cccc(F)c2)o1)c1ccc(F)cc1	.	.	.	.	1	.	.	.	.
COC(=O)c1cn(-c2ccc(-c3noc4c3C(=O)N(CC(=O)N3CCOCC3)CC4)cc2)nn1	.	.	.	.	1	.	.	.	.
CCCCNC(=O)C1CCN(S(=O)(=O)c2ccc3c(c2)CC(C)N3C(=O)C2CC2)CC1 (stereo not drawn)	-6	10	94*	-9	-11	-7	16	6	-16
COc1ccc(-c2noc(CCC(=O)NCCc3ccccc3)n2)cc1	-3	-3	-13	-18	0	.	.	.	.
O=[N+]([O-])c1nn(-c2ccc3c(c2)OCCO3)n(O)c1=Nc1ccc(Cl)cc1	-11	10	57*	39	31	.	60*	17	44*
CCCC1CCC2(CCCN2CCOC(=O)Nc2ccc(Br)cc2)CC1 (stereo not drawn)	.	.	.	.	7	.	.	.	.
C=CCn1c(Cc2c[nH]c3ccccc23)nnc1SCC(=O)NCc1ccccc1	6	1	9	14	.	.	.	.	.
C[C@H](CO)N1C[C@H](C)[C@@H](CN(C)C(=O)Nc2ccc(F)cc2)Oc2cc(Br)ccc2S1(=O)=O	-5	.	.	.	0	14	.	.	.
O=S1(=O)N[C@@H](Cc2ccccc2)COc2cccc(NCCCN3CCOCC3)c21	.	.	.	.	20	.	.	.	.
